In PubChem BioAssay AID1159580 (chemical genetic matrix, 2015):
In all, about 5,500 compounds went through this assay and about 2,000 (36%) were called active. Roughly 18% stayed inconclusive and do not appear here. Rule as the data show it: active = normalized growth mostly below about 0.91 (no sharp cut-off); inconclusive = no clear call, values can overlap the other calls; inactive = mostly above about 0.92. The list shows a part of the results.

Experiment: chemical genetic growth profiling, strain panel (AID 1159580);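 also: tested at 20 µM; growth read once vehicle control cultures reached saturation at 30 °C; 1 = growth at the plate median or of vehicle wells; lower values mean less growth of the strain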
Details: S. cerevisiae deletion strains, growth OD

Measured: normalized growth

C[C@]12CC[C@@H]3c4ccc(O)cc4CC[C@H]3[C@@H]1CC[C@@H]2O
inactive: locus YAL013W, strain DEP1, stronger effect = lower value 1 | locus YAL040C, strain CLN3, stronger effect = lower value 1.01 | locus YCL061C, strain MRC1 (second series), stronger effect = lower value 1.01 | locus YDR150W, strain NUM1, stronger effect = lower value 1.01 | locus YDR363W, strain ESC2, stronger effect = lower value 1.01 | locus YER002W, strain NOP16, stronger effect = lower value 1.02 | locus YGR078C, strain PAC10, stronger effect = lower value 0.999 | locus YJR075W, strain HOC1, stronger effect = lower value 1.01 | locus YNL153C, strain GIM3, stronger effect = lower value 0.948 | locus YNL175C, strain NOP13, stronger effect = lower value 1.01 | locus YNL197C, strain WHI3, stronger effect = lower value 1.03 | locus YNL224C, strain SQS1, stronger effect = lower value 1.03 | locus YOR083W, strain WHI5 (second series), stronger effect = lower value 0.899
